# Data taken from article PMC5540273 (PLoS ONE, 2017).
# Assays:
# Conditions in all cases: concentration: 1 μM,replicates: in singlicate; n = 1
# CSNK1G1 = tested on: CSNK1G1
# CSNK1G2 = tested on: CSNK1G2
# CSNK1G3 = tested on: CSNK1G3
# CSNK2A1 = tested on: CSNK2A1
# CSNK2A2 = tested on: CSNK2A2
# CTK = tested on: T1, CTK
# T1 construct: gene MATK
# DAPK1 = tested on: DAPK1
# DAPK2 = tested on: DAPK2
# DAPK3 = tested on: DAPK3
# DCAMKL1 = tested on: T2, DCAMKL1
# T2 construct: gene DCLK1
# DCAMKL2 = tested on: T3, DCAMKL2
# T3 construct: gene DCLK2
# DCAMKL3 = tested on: T4, DCAMKL3
# T4 construct: gene DCLK3
# DDR1 = tested on: DDR1
# DDR2 = tested on: DDR2
# DLK = tested on: T5, DLK
# T5 construct: gene MAP3K12
# DMPK2 = tested on: T6, DMPK2
# T6 construct: gene CDC42BPG
# DMPK = tested on: DMPK
# DRAK1 = tested on: T7, DRAK1
# T7 construct: gene STK17A
# DRAK2 = tested on: T8, DRAK2
# T8 construct: gene STK17B
# DYRK1A = tested on: DYRK1A
# 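Also: KINOMEscan kinase panel screen.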
SMILES,%Inh (CSNK1G1) [%],%Inh (CSNK1G2) [%],%Inh (CSNK1G3) [%],%Inh (CSNK2A1) [%],%Inh (CSNK2A2) [%],%Inh (CTK) [%],%Inh (DAPK1) [%],%Inh (DAPK2) [%],%Inh (DAPK3) [%],%Inh (DCAMKL1) [%],%Inh (DCAMKL2) [%],%Inh (DCAMKL3) [%],%Inh (DDR1) [%],%Inh (DDR2) [%],%Inh (DLK) [%],%Inh (DMPK2) [%],%Inh (DMPK) [%],%Inh (DRAK1) [%],%Inh (DRAK2) [%],%Inh (DYRK1A) [%]
NC(=O)c1ccc(-c2cc3ncnc(SCC(=O)O)c3s2)cc1,0,17,4,74,78,0,0,0,5,20,9,17,0,9,0,24,0,98.3,100,94.8
Cc1ccc(CC(=O)N2CCc3cc(-c4cn(C)c5ncnc(N)c45)ccc32)cc1 [GSK2634758],30,26,26,0,0,0,0,5,0,0,0,0,61,44,21,68,15,0,0,0
CN1CCN(CCNc2nc3cc(Oc4ccc(NC(=O)Nc5cc(C(F)(F)F)ccc5F)cc4)ccc3[nH]2)CC1.Cl.Cl [GW768504],0,0,0,0,7,0,0,0,0,34,10,0,96.9,99.2,0,10,0,0,17,0
O=C(Nc1cccc(Oc2ccc3nccn3n2)c1)Nc1cccc(C(F)(F)F)c1,0,0,26,0,3,49,14,0,0,0,15,0,99.3,97.8,3,15,0,0,0,0
Cc1ccc(Nc2ccnc(Nc3ccc4c(c3)CS(=O)(=O)C4)n2)cc1O.Cl [GW579362],10,0,19,63,84,25,63,38,70,25,0,0,86,78,78,30,0,45,57,38
Cn1ccc2ncnc(Oc3ccc(NC(=O)Nc4cc(C(C)(C)C)on4)c(Cl)c3)c21,17,15,0,21,30,48,0,0,0,25,15,0,100,99.4,0,6,0,11,35,26
Cl.Nc1n[nH]c2cc(-c3ccccn3)ccc12 [GSK2189892],11,0,31,0,0,0,0,0,19,19,0,0,16,0,4,0,0,37,0,10
CC(C)S(=O)(=O)N1CCN(Cc2ccc3c(c2)nc(NC(=O)c2ccsc2)n3C[C@H](O)c2ccccc2)CC1 [GW635815],16,5,20,6,37,0,0,0,31,0,0,9,46,19,69,0,0,72,11,48
COC(=O)c1cccc(NC(=O)NC2CCN(c3ccnc(Nc4cc(OC)c(OC)c(OC)c4)n3)C2)c1 (stereo not drawn) [GSK1379767],16,0,19,1,29,0,2,0,21,4,0,0,13,55,61,27,0,0,0,0
COc1cccc(C2=C(Nc3cccc(Cl)c3)C(=O)NC2=O)c1 [SB-341556],0,0,19,11,4,0,3,0,7,0,0,31,16,0,0,0,6,0,0,55
COc1cc2ncn(-c3cc(OCC4CCCCC4)c(C(N)=O)s3)c2cc1OC [GSK204559],12,9,32,1,22,0,35,30,64,2,25,0,0,0,31,7,0,0,0,21
Cn1ccc2ncnc(Oc3ccc(NC(=O)Nc4cncc(C(F)(F)F)c4)c(Cl)c3)c21,0,5,0,0,0,0,0,0,0,0,0,0,100,99.9,0,0,0,0,0,0
C[C@@H](Oc1cc(-n2cnc3cc(-c4ccncc4)ccc32)sc1C(N)=O)c1ccccc1Cl [GSK479719],13,0,23,0,35,21,61,30,22,0,3,0,0,0,0,0,0,0,0,57
Cn1ccc2ncnc(Oc3ccc(NC(=O)Nc4cnn(C(C)(C)C)c4)c(Cl)c3)c21,0,32,0,0,38,20,8,0,0,10,5,2,100,100,0,0,15,0,3,11
C[C@@H]1CNc2c(sc3ccc4nc(-c5ccncc5)ccc4c23)C(=O)N1,16,15,21,38,0,0,30,24,13,4,0,55,0,0,0,0,27,99,98.3,99.7
CN(c1ccc2c(c1)nc(NCc1ccc(F)cc1)n2C)c1ccnc(Nc2ccc(CS(C)(=O)=O)cc2)n1.Cl [GW813244],0,6,0,0,24,14,5,7,0,28,0,0,98.4,100,0,0,0,15,7,0
O=C1NCCc2[nH]c(-c3ccncc3)cc21,51,93.7,83,64,59,24,77,66,81,16,0,91.8,17,0,8,0,13,97.2,100,99.7

SMILES,%Inh (CSNK1G1) [%],%Inh (CSNK1G2) [%],%Inh (CSNK1G3) [%],%Inh (CSNK2A1) [%],%Inh (CSNK2A2) [%],%Inh (CTK) [%],%Inh (DAPK1) [%],%Inh (DAPK2) [%],%Inh (DAPK3) [%],%Inh (DCAMKL1) [%],%Inh (DCAMKL2) [%],%Inh (DCAMKL3) [%],%Inh (DDR1) [%],%Inh (DDR2) [%],%Inh (DLK) [%],%Inh (DMPK2) [%],%Inh (DMPK) [%],%Inh (DRAK1) [%],%Inh (DRAK2) [%],%Inh (DYRK1A) [%]
COC(=O)c1cccc(NC(=O)NC2CCN(c3ccnc(NCc4ccc(F)cc4)n3)CC2)c1 [GSK1379860],0,0,9,7,0,1,0,0,3,0,18,3,18,0,17,12,0,0,34,18
Cc1n[nH]c2cc(Nc3ccnc(Nc4cccc(CN5CCOCC5)c4)n3)ccc12 [GW682569],0,0,22,31,27,0,58,25,68,4,0,0,70,55,52,0,0,53,16,2
Cn1ccc2ncnc(Oc3ccc(NC(=O)Nc4cccc(C(F)(F)F)c4)c(Cl)c3)c21,0,3,0,0,5,0,89,0,0,46,0,7,99.9,99.9,0,0,0,0,0,0
Cn1ccc2ncnc(Oc3ccc(NC(=O)Nc4cccc(C(F)(F)F)c4)c(F)c3)c21,9,20,0,0,0,0,1,0,13,12,18,17,96.9,100,0,4,0,0,24,0
CCCC(=O)Nc1n[nH]c2ncccc12 [SB-601436],0,0,7,1,0,30,0,0,0,0,0,0,0,0,0,0,0,2,0,0
OCCn1cc(-c2cnc3nnn(Cc4ccc5ncccc5c4)c3n2)cn1,1,0,9,0,0,0,0,0,0,66,0,0,0,4,0,0,0,10,12,0
CCNCC(Cc1ccccc1)NC(=O)c1cc(Br)c(-c2ccnc3[nH]ccc23)s1.Cl.Cl (stereo not drawn) [GSK1383280],8,5,46,87,71,0,7,9,28,42,0,40,8,18,11,90,23,0,0,37
CNC(=O)c1ccccc1Nc1nc(Nc2cccc(CS(C)(=O)=O)c2)ncc1C.O=CO [GSK1520489],27,61,26,92.3,98.6,38,89,57,81,37,15,0,99.9,95.9,96.6,0,0,91.6,5,95.6
COc1cc(Nc2nccc(N3CCC(NC(=O)c4cccc(C#N)c4)C3)n2)cc(OC)c1OC (stereo not drawn) [GSK1379751],0,0,7,0,0,0,0,0,6,5,0,0,0,24,30,1,0,20,4,0
CS(=O)(=O)Nc1ccc(-c2ccnc3[nH]ccc23)cc1 [GSK993273],0,0,17,0,16,0,73,54,89,6,0,0,0,0,83,13,51,99.2,20,88
CN(c1ccccc1CNc1nc(Nc2ccc3c(c2)CC(=O)N3)ncc1C(F)(F)F)S(C)(=O)=O,0,0,13,70,92.7,0,4,24,28,21,0,94.8,12,0,19,0,25,96.5,98.4,28
C[C@@H](Oc1cc(-n2cnc3ccc(-c4ccncc4)cc32)sc1C(N)=O)c1ccccc1Cl [GSK483724],9,14,29,52,89,0,0,0,19,88,18,0,37,8,17,2,47,81,0,82
CN1CCN(CCCNc2nccc(-c3c(-c4ccc(F)cc4)nn4cc(C(N)=O)ccc34)n2)CC1 [GW622475],27,0,20,1,33,1,29,10,16,21,0,7,100,82,0,44,0,0,17,20
CCn1c(-c2nonc2N)nc2cncc(CNC3CCNCC3)c21.Cl [SB-747651],24,0,0,0,0,0,41,0,27,7,0,7,19,25,23,0,27,6,0,56
COC(=O)Nc1nc2cc(Oc3ccc(NC(=O)Nc4cc(C(F)(F)F)ccc4Cl)cc3)ccc2[nH]1.Cl [GW697465],0,0,8,0,0,0,2,0,0,0,11,31,100,98.3,60,0,0,2,0,0
CC(C(=O)NC1CCN(c2ccnc(Nc3ccc(F)cc3)n2)C1)c1ccc(Cl)cc1 (stereo not drawn) [GSK1379713],0,0,18,1,0,0,0,0,0,0,12,9,14,11,19,0,0,6,0,10
